Experimental findings from paper PMC12864922, “TDP-43 directly inhibits mRNA accumulation in neurites through modulation of mRNA stability” are described below.

B1: ENSMUSG00000029028.201|Lrrc47 (ssRNA)
RNA: GGGAGUUCUACAGUCCGACGAUCGCUUCGAUAUCCGCAUGCUAAGCACACAGCUGCCAUCCCUCGAGCCACAGUGCCUGGUCCUAAGGACCCAGCAGCUGCACAGAGGACUUGGUGGCCCCGUGCCUUGCCAUCUGGCUGAGAAGAGAACCAGACCCUCAGCCUUCCCCCUCGACACCUUCUCGUUGGUGACCUCUGACCUUAAAGGACCAUUUCUACCUUCUGUAAAAGAACACCUGUUUGGGGUUGCGUGCGGCUUUCAUCCUAAGGCCGUGCGAGAGCCGUUAGCUGUCAGAACUAGUGACUCUUGCGGUCGCACUAGUGUGGAAUUCUCGGGUGUCAAGG
B2: ENSMUSG00000028439.16|Fam219a (ssRNA)
RNA: GGGAGUUCUACAGUCCGACGAUCGCUUCGAUAUCCGCAUGCUAAUUCAGUAGUGGGCGGGGUCGCCGCGGUGCACGGGGCGCUGACCUGGGCCCGGUGGGAUGCAGCAGGAGAGACCCCUACCCUGCUGGUCCACUGGUCCCCAGCCCCGCGCCUCUUAGAGCCGCCAACCUCGUAACAGUCAUUGCUUCCUCCUAUGGUAGGACGUGUACCUCUGUGUGUUCAAGGAGCCGGAGAAACCAAAACCGGGUCUGUCUCCAGCCCCGGGGCUGAGGAGGGGUGGGCACUGUUUGUUCGGUUACUUCUCUUGCGGUCGCACUAGUGUGGAAUUCUCGGGUGUCAAGG
B3: ENSMUSG00000031028.682|Tub|139:143;183:187;256:260 (ssRNA)
RNA: GGGAGUUCUACAGUCCGACGAUCGCUUCGAUAUCCGCAUGCUACUAUUUUGGAGUGGUCAGACAUUUUAUUUUUGUUCAAAAUUAUCUGGAGUUUUAGACAAACUUGCAAAACUGUGCUUUUAUUAAGUGACUUUUUGAAUAAACUUUUUGGUAUUCUGAAGCAAAUGUAUUUAUUUAUUGCAUACUGCAAUGACAAACUUGGUAUUUUCCCAUAAUGACAUUAUCAUACUUGUAGAAUUUAGUGUUUGUCUAAGUACAGACAUGUAUCAACACAUUAAACUUGAACUGUUUGACGGCACACACUCUUGCGGUCGCACUAGUGUGGAAUUCUCGGGUGUCAAGG
B4: ENSMUSG00000090935.52|Synj2bp (ssRNA)
RNA: GGGAGUUCUACAGUCCGACGAUCGCUUCGAUAUCCGCAUGCUAGUGUCCCUGAGAGUACAGCACAGGUUACCAGUGCAGAAUGGACCUAUAGUACAUCGAGGUGAAGGAGAGCCAAGUGGAGUUCCUGUAGCUAUGGUGCUGCUACCAGUGUUUGCCCUCACCAUGGUAGCAGUUUGGGCCUUCGUGAGAUACCGAAAGCAGCUUUGAAAUGCUUGCUGUCUUCCAGUGUGUCCAAUGAACUCUCUCUCUCACUCACCAUCUCUGACAUCCUCCCAUAUUCUUUCUCCUCCACAUAGCCAAUACUCUUGCGGUCGCACUAGUGUGGAAUUCUCGGGUGUCAAGG

The full ranking holds about 9,900 sequences; the median of “r (bound/input frequency ratio)” is about 0.7, and the highest 2% start at about 6.5. Shown is part of a subset that was picked to be rich in the highest values.

Sequence of TDP-43 (Q13148 whole entry): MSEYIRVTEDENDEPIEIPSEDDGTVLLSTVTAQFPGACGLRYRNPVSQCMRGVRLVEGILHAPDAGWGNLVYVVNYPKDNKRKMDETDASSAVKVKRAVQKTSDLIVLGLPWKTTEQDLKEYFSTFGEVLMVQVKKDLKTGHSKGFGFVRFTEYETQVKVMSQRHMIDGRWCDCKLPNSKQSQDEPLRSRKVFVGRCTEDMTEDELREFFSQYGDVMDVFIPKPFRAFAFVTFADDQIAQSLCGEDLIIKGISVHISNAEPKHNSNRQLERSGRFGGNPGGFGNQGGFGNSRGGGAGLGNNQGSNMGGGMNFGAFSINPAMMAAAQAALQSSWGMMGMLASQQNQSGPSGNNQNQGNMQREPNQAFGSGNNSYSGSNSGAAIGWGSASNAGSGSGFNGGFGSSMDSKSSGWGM

This assay concerns the target TDP-43 (Homo sapiens, UniProt Q13148 1-414). In words: RNA Bind-n-Seq with designed 260-mer pool; 25 mM Tris-HCl, 150 mM KCl, 3 mM MgCl2, BSA (printed 500 mg/mL), 20 units/mL SUPERase IN; pH not stated; 500 nM RNA pool, 1 h, 4 C; TDP-43 5, 50, 500 nM; high values mean tight binding. The following applies: protein: recombinant; tags: SBP (GST cleaved off with PreScission; pGEX-GST-SBP). The method, boiled down:
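Binding (R) is the ratio of each oligo's mapped-read-normalized abundance in the bound fraction to its abundance in the input. To obtain it, SBP-tagged recombinant TDP-43 (5, 50 or 500 nM) on streptavidin beads was incubated with 500 nM of an in vitro-transcribed 260-nt 3′ UTR oligo pool for 1 h at 4 °C in 25 mM Tris-HCl, 150 mM KCl, 3 mM MgCl2, BSA and SUPERase IN. The RNA retained after washing was released with biotin, then reverse transcribed, amplified by PCR and sequenced.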
On to B1, for which the binding signal was 0.156 R (bound/input frequency ratio).

Turning to B2, the binding signal is 0.466 R (bound/input frequency ratio). As for B3, the figure is 0.0217 R (bound/input frequency ratio); as for B4, 1.19 R (bound/input frequency ratio).
